HCV inh – HCV inhibition | Huh7.5.1 HCVcc-Cre infection, luciferase reporter, 44 h | Potency, µM (titrated, usually from 41.8 µM), inactives show at the highest dose activity change, negative = inhibition, most hits filed as inhibitors | 340,000 tested, 3.4% active | AID 651820; also: potency is read from the fitted curve at half-maximal effect
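Seed cells (1,000/well) for 4 h; treat with compound and infect with HCVcc-Cre, moi about 0.5. Incubate 44 h, then detect luciferase activity.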
Vaccinia Venus – inhibitors of vaccinia virus (Venus reporter); Vaccinia virus Venus reporter expression, fluorescence; Potency, µM (titrated, usually from 36.5 µM), inactives show at the top dose activity change, negative = inhibition, usual class: inhibitors; 330,000 tested, 0.46% active; AID 720580; calls by dose curve; tested in A549 cells; also: potency is read from the fitted curve at half-maximal effect; nearly all actives have a fitted effect of over 30% in size
Vaccinia mCherry – inhibitors of vaccinia virus infection (mCherry reporter signal); Vaccinia virus mCherry reporter infection, fluorescence; Potency, µM (doses to about 36.5 µM), without a hit: at the highest dose activity change, negative = inhibition, hits mostly inhibitors; 310,000 tested, 0.63% active; calls by dose curve; tested in A549 cells; also: potency is read from the fitted curve at half-maximal effect; nearly all actives have a fitted effect of over 35% in size
FMDV inh – blocks foot and mouth disease virus; FMDV antiviral cell-based qHTS; Potency, µM (top dose mostly 57.9 µM), for inactives: at the top dose activity change, negative = inhibition, most hits filed as inhibitors; 410,000 tested, 1.2% active; AID 1159524; calls by dose curve; tested in HEK293T cells; also: read-out not given here; potency is read from the fitted curve at half-maximal effect; nearly all actives have a fitted effect of over 45% in size
FBPA Giardia inh – blocks Giardia fructose-bisphosphate aldolase activity | A8B2U2 | purified Giardia FBPA | Potency, µM (highest dose often 59.6 µM), for the others: top-dose activity, negative = inhibition, hits mostly inhibitors | 290,000 tested, 0.71% active; also: potency is read from the fitted curve at half-maximal effect; nearly all actives have a fitted effect of over 55% in size
Target sequence (A8B2U2 whole entry, looked up): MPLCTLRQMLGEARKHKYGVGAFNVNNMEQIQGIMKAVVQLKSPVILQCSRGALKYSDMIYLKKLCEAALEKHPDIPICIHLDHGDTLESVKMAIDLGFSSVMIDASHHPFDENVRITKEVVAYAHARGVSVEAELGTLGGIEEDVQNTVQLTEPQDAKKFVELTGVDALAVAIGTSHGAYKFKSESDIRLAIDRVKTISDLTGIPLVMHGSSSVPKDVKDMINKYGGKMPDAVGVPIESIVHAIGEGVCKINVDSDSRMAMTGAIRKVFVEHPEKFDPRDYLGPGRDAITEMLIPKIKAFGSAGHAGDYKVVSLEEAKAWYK
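40 nM FBPA preincubated 10 min at RT with compound (up to 57.5 uM final), then substrate plus GAPDH/TPI/NAD/arsenate coupling and diaphorase/resazurin added. Fluorescence read after 20 min at RT, 525/598 nm.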
HCMV antiviral – inhibitors of human cytomegalovirus; HFF cells, HCMV-luciferase reporter, 72 h; hits give low values; activity change, negative = inhibition, % at 57.5 µM; 410,000 tested, 4.5% active; AID 1259415; in the data active = activity change below about -60%; inconclusive = no clear call, values can overlap the other calls; inactive = above about -39%
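HFF cells seeded 16 h at 37C, treated with compounds, infected with luciferase-reporter HCMV at MOI 1 PFU/cell; luciferase read at 72 h post infection, normalized to buffer-only and Salinomycin controls.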
* hit, by the source's call; i = inactive; u = inconclusive; x = no result shown; [ ] = dose if it differs, or a comment. Compounds with a hit are over-represented: about 7.5% of the library has one in this group of screens. Unless noted, calls follow the shape of the dose curve; as a rule, active = well fitted curve in the direction sought with a large enough effect; inconclusive = small, poorly fitted or top-dose-only effect, or another doubt; inactive = no such curve, though single readings can be large; an effect the other way counts as inactive or inconclusive. % is scaled to controls: 0 for no effect and ±100 for the full control effect.

SMILES	HCV inh	Vaccinia Venus	Vaccinia mCherry	FMDV inh	FBPA Giardia inh	HCMV antiviral
O=C(CSc1nc2ccccc2c(=O)n1Cc1ccco1)N1CCCCCC1	11µM*	x	x	u	6%	u
COc1ccc(Cl)cc1S(=O)(=O)N1CCN(C(=O)c2n[nH]c(=O)c3ccccc23)CC1	u	u	28µM*	u	x	0
CN(C(=O)c1cccc(NC(=O)C2CCCN(C(=O)OC(C)(C)C)C2)c1)C1CCC1 (stereo not given)	-12%	-14%	u	u	x	-22
S=C(Nc1ccc(Cl)c(Cl)c1)NC1CCCCC1	u	x	x	19%	10%	-99*
COC(=O)c1cn(NC(=O)c2cc([N+](=O)[O-])ccc2F)c(=O)c2ccccc12	u	-23%	-26%	32µM*	-1%	-97*
CCOC(=O)N1CCC(n2c(=S)[nH]c3cc(OCC)c(OCC)cc3c2=O)CC1	-29%	x	x	-9%	-4%	-77*
CCCCn1nnnc1C(c1ccccc1)N1CCN(c2cccc(C)c2C)CC1 (stereo not given)	x	-6%	i	-23%	x	-15
Cc1ccc(N(CC(=O)N2CCN(c3cc(C)ccc3C)CC2)S(=O)(=O)c2c(C)nn(C)c2C)cc1	x	-25%	-25%	-29%	x	-72*
CCOC(=O)c1c(NC(=O)Cc2ccccc2)sc2c1CCN(CC)C2	u	-14%	29%	-17%	u	-11
CN(C)CCCN1C(=O)c2cccc3cccc(c23)C1=O	u	-19%	-12%	-10%	2%	-64*
CC(C)c1cccc(-c2csc(C(C)(O)c3ccncc3)n2)c1 (stereo not given)	x	-7%	i	u	x	-77*
Cc1cc(=O)oc2cc(OCC(=O)Nc3ccc4[nH]c(=O)[nH]c4c3)ccc12	48%	-11%	-11%	8%	x	-9
Cc1ccc(N(Cc2cccs2)C(=O)c2ccccc2[N+](=O)[O-])cc1	x	-18%	-11%	-17%	x	u
O=C(COc1cccc(Br)c1)N/N=C/c1ccc2c(c1)OCCO2	x	-8%	i	33%	x	-4
COc1cc2c(cc1OC)-c1c(OC)c(OC)cc3ccnc(c13)C2=O	u	u	u	u	u	-95*
Cc1ccc(S(=O)(=O)NC(=O)C2(C)CCN2C(=O)CC2CCCCC2)nc1 (stereo not given)	x	-9%	17%	0%	x	-29
OC(c1ccccc1)c1ncc(-c2ccc(Oc3ccccc3)cc2)[nH]1 (stereo not given)	x	u	16µM*	21%	x	-3
CCCC(=O)NC(c1ccc(N(C)C)cc1)c1ccc2cccnc2c1O (stereo not given)	3.2µM*	u	u	1%	u	-98*
CCOC(=O)c1c(NC(=O)C[n+]2ccc(Cc3ccccc3)cc2)sc(C)c1C	1.3µM*	-1%	u	-27%	-20%	-38
O=C(COC(=O)C1CC2CCCC(C1)C2=O)Nc1cccc(F)c1 (stereo not given)	0%	-9%	-11%	-5%	x	3
CC(=O)Nc1ccc(NC(=O)COc2ccc(Br)cc2C)cc1	-7%	-11%	-17%	-6%	13%	-17
O=C(CNC(=O)c1ccc(Br)cc1)N/N=C/c1ccc[nH]1	2.5µM*	-14%	i	-21%	-14%	7
c1ccc(-n2cnc3ccccc32)nc1	-23%	5%	-14%	9%	-2%	u
COc1ccc(OC)c(CNn2c(-c3cccc(C)c3)nc3ccccc3c2=O)c1	u	-11%	-2%	x	-5%	u
COc1ccc(C(=O)Nc2cccc(/C(C)=N\NC(=O)c3ccoc3C)c2)cc1OC	u	-4%	-24%	-1%	-10%	106
SMILES	HCV inh	Vaccinia Venus	Vaccinia mCherry	FMDV inh	FBPA Giardia inh	HCMV antiviral
O=C(COc1cccc(F)c1)Nc1nc(-c2ccccn2)cs1	x	u	11µM*	u	x	-21
CCN(CC)CC(=O)Nc1ccc2c(c1)Nc1ccccc1CC2	13µM*	u	u	4%	u	78
Cc1cccc(N2CCN(C(=O)CNC(=O)Cc3ccccc3)CC2)c1C	u	x	x	-15%	x	-19
Cc1cc(C(=O)C(=O)Nc2nnc(C(C)C)s2)c(C)n1-c1ccccc1	x	-4%	-5%	u	x	-87*
CN(Cc1ccccc1)C(=O)CSc1nc(-c2ccc(F)cc2)cc(C(F)(F)F)n1	x	-6%	i	-28%	x	-17
COc1ncnc2c1ncn2CCCNCC(C)c1ccccc1 (stereo not given)	x	-6%	i	2%	x	7
COc1ccc(NS(=O)(=O)c2ccc3c(c2)N(C(C)=O)CC(C)S3)c(OC)c1 (stereo not given)	11µM*	x	x	0%	x	-85*
CCOC(=O)N1CCC(NC(=O)C2CCN(Cc3nc(-c4ccc(CC)cc4)oc3C)CC2)CC1	6%	-12%	i	-17%	x	33
COc1ccc(C2NC(=O)NC3=C2CCc2ccccc23)cc1 (stereo not given)	u	u	x	-5%	u	x
CCOC(=O)c1cc(CC)sc1NC(=O)C1CC1	11µM*	x	x	-14%	4%	14
O=C1CN(C(=O)c2cc3ccccc3o2)c2ccccc2N1	7%	-17%	i	72%	-16%	-21
CCOC(=O)c1ccc(NC(=O)C2CCCN(S(=O)(=O)c3ccc(F)cc3)C2)cc1 (stereo not given)	u	x	x	22µM*	-7%	39
COCCn1c(C)cc(C(=O)CSc2nc3ccccc3c(=O)n2Cc2ccco2)c1C	u	-19%	i	-11%	2%	-69*
CCCCN(CCCC)CC(O)Cn1cc(/C=C/C(=O)c2ccccc2)c2ccccc21 (stereo not given)	x	-18%	-16%	-15%	x	-106*
CCOc1ccc(N(C)S(=O)(=O)c2cc(-c3cc(C)no3)ccc2C(C)C)cc1	u	x	x	-26%	4%	u
N#CCC1(O)C(=O)N(Cc2ccccc2)c2ccccc21 (stereo not given)	x	-2%	3%	-7%	x	15
Cc1ccc(NC(=O)c2cccc(N3C(=O)C4C5C=CC(C5)C4C3=O)c2)cc1C (stereo not given)	-25%	x	x	0%	x	u
O=C(CCC(=O)Nc1ccc(Cl)cc1Cl)N/N=C/c1ccc([N+](=O)[O-])o1	u	u	u	-25%	u	-77*
COCC(C)OC(=O)c1c(N)n(-c2ccc(OC)c(OC)c2)c2nc3ccccc3nc12 (stereo not given)	12%	x	x	-1%	2%	x
O=c1oc2ccccc2cc1-c1nc2c(s1)CCc1ccccc1-2	-2%	8%	32%	8%	7.9µM*	21
COCC(=O)Nc1cc(C(=O)N2CC3(C)CC2CC(C)(C)C3)c2c(c1)nc(-c1ccncc1)n2C (stereo not given)	x	-6%	-13%	0%	x	x
Cc1ccc(NC(=O)CSc2nc3ccc(NC(=O)c4cccs4)cc3s2)c(C)c1	x	-18%	-6%	16%	x	11

Screens (PubChem BioAssay)
